The text below walks through data of ChEMBL document CHEMBL3988442, “University of Dundee, Small-Polar-MMV Screening Library” (2021).

Holding throughout (parameters): scale not given: direction of the effect not stated beside the values
Test [1] has as its target Protein translocase subunit SecA (Escherichia coli (strain K12)) (UniProt P10408). The test can be described thus: Assay to Identify E. coli SecA ATPase Inhibitors. In kind it is functional. The conditions noted are these: 30 µM.
The target of test [2] is T1, Ubiquitin-activating enzyme e1, putative (Leishmania donovani (strain BPK282A1)) (UniProt E9BSI1).
T1 sequence (whole entry): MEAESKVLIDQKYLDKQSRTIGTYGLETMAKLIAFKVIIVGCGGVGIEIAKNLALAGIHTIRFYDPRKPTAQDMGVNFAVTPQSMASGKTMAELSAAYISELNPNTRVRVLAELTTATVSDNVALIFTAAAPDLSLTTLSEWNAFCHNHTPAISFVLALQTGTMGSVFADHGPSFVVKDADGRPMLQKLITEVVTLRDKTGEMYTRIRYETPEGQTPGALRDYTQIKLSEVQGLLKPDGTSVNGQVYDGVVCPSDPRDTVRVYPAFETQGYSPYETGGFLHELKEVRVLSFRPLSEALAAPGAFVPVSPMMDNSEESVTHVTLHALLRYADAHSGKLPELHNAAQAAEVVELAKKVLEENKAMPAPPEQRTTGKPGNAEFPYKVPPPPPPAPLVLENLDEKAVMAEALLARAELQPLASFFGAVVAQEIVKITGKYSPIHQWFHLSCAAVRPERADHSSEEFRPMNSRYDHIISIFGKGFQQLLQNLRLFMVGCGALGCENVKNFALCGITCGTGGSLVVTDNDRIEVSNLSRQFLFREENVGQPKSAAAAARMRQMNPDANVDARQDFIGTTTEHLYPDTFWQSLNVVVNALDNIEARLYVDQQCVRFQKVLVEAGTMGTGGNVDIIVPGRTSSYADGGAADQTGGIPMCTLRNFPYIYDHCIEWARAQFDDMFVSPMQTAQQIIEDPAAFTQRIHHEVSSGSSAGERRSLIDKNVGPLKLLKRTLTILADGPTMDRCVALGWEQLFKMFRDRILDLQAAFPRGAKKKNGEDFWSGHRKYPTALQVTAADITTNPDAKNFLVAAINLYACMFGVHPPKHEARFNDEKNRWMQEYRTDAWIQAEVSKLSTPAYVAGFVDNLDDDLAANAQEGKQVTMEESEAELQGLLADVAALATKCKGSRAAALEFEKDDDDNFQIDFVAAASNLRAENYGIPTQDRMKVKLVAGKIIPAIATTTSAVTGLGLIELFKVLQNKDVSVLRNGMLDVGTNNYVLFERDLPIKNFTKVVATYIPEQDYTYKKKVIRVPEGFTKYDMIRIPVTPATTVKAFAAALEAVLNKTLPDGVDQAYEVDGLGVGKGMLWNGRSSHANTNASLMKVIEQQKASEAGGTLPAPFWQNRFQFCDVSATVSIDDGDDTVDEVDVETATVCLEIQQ
The test can be described thus: Leishmania donovani Ubiquitin Activating Enzyme (LdE1). In kind it is functional. Particulars: 30 µM.

In test [3] the target is AMP-activated protein kinase, AMPK (Homo sapiens) (UniProt P54646+O43741+P54619+Q9UGJ0+Q9Y478+Q13131+Q9UGI9). The test can be described thus: AMP-dependent Kinase enzyme assay. An in vitro enzyme assay that detects ADP turnover that is directly proportional to AMPK activity. This uses naive AMPK that is activated during the assay with MK-8722. It is filed as functional. Particulars: 30 µM.

Test [4] deals with Sialic acid-binding Ig-like lectin 9 (Homo sapiens) (UniProt Q9Y336). Briefly: Hs-Siglec9 ALPHAscreen SOP 20170721. The conditions noted are these: 10 µM.
Test [5] relates to Trypanosoma cruzi. Briefly: Trypanosoma cruzi phosphomannomutase and mannose-1-phosphate guanylyltransferase assay. The conditions noted are these: 10 µM. In kind it is functional.
For test [6], the target named is T2, Arginase-2, mitochondrial (Homo sapiens) (UniProt P78540).
T2 sequence (whole entry): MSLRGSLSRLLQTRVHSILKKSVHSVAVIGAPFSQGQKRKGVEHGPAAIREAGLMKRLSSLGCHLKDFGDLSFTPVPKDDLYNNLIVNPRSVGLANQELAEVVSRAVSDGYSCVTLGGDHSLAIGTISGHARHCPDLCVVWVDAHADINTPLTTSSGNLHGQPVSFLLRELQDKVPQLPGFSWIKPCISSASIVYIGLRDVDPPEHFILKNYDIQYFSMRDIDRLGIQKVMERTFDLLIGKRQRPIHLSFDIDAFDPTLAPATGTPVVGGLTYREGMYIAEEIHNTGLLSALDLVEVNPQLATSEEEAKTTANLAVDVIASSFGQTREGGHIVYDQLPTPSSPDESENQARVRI
The test can be described thus: in vitro enzyme assay to detect the production of urea directly proportional to the activity of Arginase II. Further: in the data most compounds retested in dose-response had high values. In kind it is functional. The conditions noted are these: 33.3 µM.

Test [7] has as its target T3, Proteasome subunit beta (Trypanosoma cruzi) (UniProt O96673).
T3 sequence (whole entry): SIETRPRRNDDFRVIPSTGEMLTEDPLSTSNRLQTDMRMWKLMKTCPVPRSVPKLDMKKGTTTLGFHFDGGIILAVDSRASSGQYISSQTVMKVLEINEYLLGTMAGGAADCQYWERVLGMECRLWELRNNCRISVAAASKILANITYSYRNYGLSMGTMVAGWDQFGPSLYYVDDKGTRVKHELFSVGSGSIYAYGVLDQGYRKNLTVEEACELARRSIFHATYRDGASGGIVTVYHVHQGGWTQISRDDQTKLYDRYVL
Briefly: Trypanosoma cruzi proteasome chymotrypsin-like activity (TcProtChymo) assay. Further: in the data most compounds retested in dose-response had high values. The conditions noted are these: 9.37 µM. It is filed as functional.

The species entered for test [8] is Homo sapiens. Briefly: To identify inhibition of the IFN signalling (Jak-Stat) pathway via expression of an eGFP reporter gene under the control of an IFN-stimulated response element (ISRE) containing MxA promoter. In kind it is functional. The conditions noted are these: 30 µM. (In general: A reporter such as luciferase makes a cellular process visible.)
In test [9] the target is T4, Tyrosyl-tRNA synthetase, putative (Trypanosoma cruzi (strain CL Brener)) (UniProt Q4DSP6).
T4 sequence (whole entry): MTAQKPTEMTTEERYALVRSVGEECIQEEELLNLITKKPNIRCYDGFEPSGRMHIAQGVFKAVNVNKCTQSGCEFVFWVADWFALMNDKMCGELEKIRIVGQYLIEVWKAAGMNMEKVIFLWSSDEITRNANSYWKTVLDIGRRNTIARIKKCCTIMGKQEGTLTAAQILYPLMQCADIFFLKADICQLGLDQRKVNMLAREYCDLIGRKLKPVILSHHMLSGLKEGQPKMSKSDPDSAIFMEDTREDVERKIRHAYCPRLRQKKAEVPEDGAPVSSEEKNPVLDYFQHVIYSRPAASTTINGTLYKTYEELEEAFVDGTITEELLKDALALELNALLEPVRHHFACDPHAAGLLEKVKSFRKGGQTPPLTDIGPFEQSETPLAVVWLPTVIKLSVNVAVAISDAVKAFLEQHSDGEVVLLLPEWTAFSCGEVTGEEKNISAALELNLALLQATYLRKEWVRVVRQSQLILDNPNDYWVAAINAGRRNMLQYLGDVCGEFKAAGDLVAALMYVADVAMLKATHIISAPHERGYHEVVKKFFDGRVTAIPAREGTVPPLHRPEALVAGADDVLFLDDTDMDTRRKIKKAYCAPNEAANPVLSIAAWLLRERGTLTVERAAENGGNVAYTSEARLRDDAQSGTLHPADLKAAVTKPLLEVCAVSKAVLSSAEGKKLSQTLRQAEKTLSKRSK
The test can be described thus: Trypanosoma cruzi tyrosyl tRNA synthetase (TcYRS) _High Tyrosine SOP. Further: in the data most compounds retested in dose-response had high values. In kind it is functional. The conditions noted are these: 30 µM.

Test [10] addresses T4, Tyrosyl-tRNA synthetase, putative (Trypanosoma cruzi (strain CL Brener)). The test can be described thus: Trypanosoma cruzi tyrosyl tRNA synthetase (TcYRS) SOP. Particulars: 30 µM. It is filed as functional.
Test [11] addresses Chromo domain-containing protein 1 (Saccharomyces cerevisiae (strain ATCC 204508 / S288c) (Baker's yeast)) (UniProt P32657). The test can be described thus: ScCHD-1 Enzyme Inhibition Assay. Further: in the data most compounds retested in dose-response had high values. Particulars: 30 µM. In kind it is functional.

For some of these results: Potency and affinity values are given separately.

Chromo domain-containing protein 1 (Saccharomyces cerevisiae (strain ATCC 204508 / S288c) (Baker's yeast)), sequence (P32657 whole entry, the tested form may be a part): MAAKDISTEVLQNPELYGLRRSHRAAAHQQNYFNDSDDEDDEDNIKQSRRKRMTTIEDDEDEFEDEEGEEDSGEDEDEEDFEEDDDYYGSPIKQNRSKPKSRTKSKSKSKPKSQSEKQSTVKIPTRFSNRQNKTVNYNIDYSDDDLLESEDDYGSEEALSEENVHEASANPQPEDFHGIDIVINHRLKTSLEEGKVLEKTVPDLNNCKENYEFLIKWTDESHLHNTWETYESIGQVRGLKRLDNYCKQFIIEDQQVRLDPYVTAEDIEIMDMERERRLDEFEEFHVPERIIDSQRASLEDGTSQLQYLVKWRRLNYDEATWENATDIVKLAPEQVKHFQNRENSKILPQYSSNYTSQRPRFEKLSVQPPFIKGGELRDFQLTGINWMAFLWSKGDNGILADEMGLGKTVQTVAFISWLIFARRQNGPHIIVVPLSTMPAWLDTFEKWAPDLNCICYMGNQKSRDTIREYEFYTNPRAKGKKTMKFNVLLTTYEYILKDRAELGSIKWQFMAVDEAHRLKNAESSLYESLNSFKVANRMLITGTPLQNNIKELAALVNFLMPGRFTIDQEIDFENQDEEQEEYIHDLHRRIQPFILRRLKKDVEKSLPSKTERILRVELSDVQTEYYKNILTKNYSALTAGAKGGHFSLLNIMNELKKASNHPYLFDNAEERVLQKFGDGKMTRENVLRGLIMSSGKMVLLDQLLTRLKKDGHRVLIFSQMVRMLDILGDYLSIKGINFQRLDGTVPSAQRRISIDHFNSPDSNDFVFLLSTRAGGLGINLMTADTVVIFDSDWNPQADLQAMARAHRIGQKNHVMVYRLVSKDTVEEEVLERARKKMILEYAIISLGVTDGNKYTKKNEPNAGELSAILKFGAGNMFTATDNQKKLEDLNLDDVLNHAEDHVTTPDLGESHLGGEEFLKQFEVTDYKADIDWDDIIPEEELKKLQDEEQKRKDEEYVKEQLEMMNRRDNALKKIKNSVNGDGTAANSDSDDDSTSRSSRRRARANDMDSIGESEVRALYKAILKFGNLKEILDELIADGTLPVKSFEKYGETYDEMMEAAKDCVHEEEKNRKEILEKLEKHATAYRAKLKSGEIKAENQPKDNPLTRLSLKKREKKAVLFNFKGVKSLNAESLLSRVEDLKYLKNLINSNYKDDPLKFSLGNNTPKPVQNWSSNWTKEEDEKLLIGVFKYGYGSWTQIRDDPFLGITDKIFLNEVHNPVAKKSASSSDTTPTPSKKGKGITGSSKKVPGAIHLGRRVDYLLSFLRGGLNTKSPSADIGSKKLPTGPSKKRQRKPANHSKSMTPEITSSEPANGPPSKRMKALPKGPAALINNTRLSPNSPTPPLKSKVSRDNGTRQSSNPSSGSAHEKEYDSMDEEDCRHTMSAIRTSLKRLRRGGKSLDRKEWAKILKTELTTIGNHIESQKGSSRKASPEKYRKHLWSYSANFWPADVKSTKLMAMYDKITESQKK
Sialic acid-binding Ig-like lectin 9 (Homo sapiens), sequence (Q9Y336 whole entry): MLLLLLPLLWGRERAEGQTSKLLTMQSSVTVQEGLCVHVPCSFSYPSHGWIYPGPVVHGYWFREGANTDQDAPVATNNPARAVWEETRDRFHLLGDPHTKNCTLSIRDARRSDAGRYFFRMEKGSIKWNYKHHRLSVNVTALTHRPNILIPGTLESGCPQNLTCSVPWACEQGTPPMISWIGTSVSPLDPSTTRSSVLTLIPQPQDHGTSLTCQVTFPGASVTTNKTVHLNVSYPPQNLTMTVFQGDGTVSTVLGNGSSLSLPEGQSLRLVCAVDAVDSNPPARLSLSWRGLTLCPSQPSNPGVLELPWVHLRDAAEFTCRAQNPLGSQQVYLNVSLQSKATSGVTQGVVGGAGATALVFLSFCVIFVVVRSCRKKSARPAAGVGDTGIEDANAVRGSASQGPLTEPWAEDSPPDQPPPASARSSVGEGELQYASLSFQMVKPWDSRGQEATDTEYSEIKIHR
Protein translocase subunit SecA (Escherichia coli (strain K12)), sequence (P10408 whole entry): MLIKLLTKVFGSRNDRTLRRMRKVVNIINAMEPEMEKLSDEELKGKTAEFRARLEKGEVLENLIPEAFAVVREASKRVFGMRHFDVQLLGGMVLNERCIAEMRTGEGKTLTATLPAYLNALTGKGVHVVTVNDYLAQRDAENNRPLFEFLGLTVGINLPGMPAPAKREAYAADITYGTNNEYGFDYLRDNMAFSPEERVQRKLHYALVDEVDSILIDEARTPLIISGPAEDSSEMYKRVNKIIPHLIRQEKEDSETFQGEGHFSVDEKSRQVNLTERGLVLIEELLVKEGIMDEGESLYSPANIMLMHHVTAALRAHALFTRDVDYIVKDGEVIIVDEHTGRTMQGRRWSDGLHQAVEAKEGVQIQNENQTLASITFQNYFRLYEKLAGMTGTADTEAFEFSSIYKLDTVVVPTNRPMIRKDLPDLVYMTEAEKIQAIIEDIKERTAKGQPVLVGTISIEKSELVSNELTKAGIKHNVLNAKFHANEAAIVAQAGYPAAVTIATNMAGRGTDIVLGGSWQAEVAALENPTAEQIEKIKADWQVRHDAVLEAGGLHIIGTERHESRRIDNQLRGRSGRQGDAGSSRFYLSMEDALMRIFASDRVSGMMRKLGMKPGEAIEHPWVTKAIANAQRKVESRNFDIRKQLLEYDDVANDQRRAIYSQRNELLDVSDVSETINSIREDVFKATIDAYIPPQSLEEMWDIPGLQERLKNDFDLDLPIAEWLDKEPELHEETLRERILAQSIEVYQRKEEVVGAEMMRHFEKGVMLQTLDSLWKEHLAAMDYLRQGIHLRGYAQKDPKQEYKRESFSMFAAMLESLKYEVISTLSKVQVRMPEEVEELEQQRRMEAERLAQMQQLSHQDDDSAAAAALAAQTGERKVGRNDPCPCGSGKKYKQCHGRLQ

With `O=C(O)[C@]12CCCN(Cc3ccccc3)C[C@H]1CN(c1ncccn1)C2`, the Percent Effect in test [1] is -4.2%; in [2] it was 5.33%; in [3] it was 7.47%; in test [4], -4.2%; in test [5], 0.386%; in [6], -39.2%. Further, the Percent Effect in test [7] is 9.91%; in [8], -24.8%; in [9], 4.17%; in test [10] it was 12.5%; in test [11] it was -8.27%.
In the case of `Cc1ncc(-c2nc3cc(S(=O)(=O)N4CCCC4)ccc3n2C)cn1`, the Percent Effect in [1] is -5.62%; in test [2] it was 5.48%; in test [3], 12.1%; in [4] it was -7.83%; in test [5], 0%; in [6] it was 6.36%. Also, the Percent Effect is 2.13% in test [7]; 14.1% in [8]; 6.45% in test [9]; 15% in test [10]; -1.23% in [11].
For `Cc1noc(CN2CCC(c3ccnn3CCO)CC2)n1`, the Percent Effect in test [1] was -3.55%; in [2], 12.7%; in [3] it was -1.18%; in test [4], -2.56%; in test [5] it was 8.59%; in test [6], -0.76%. Further, the Percent Effect was 8.76% in [7]; 4.82% in test [8]; 6.4% in [9]; 16.5% in test [10]; -6.79% in test [11].
As for `COCC1c2nnn(CC3CC3)c2CCN1C(=O)Cc1cccs1` (stereo unspecified), the Percent Effect in test [1] is 1.82%; in [2], 2.7%; in [3], -8.03%; in [4], 6.62%; in test [5] it was 4.59%; in test [6], 13.7%. For the same compound, the Percent Effect is 17.2% in [7]; 7.37% in test [8]; 4.3% in test [9]; -58% in [10]; -3.81% in test [11].
In the case of `Cc1ccc(CNC(=O)NCc2csc(C)n2)cn1`, the Percent Effect is -2.07% in test [1]; 17.7% in test [2]; -8.56% in [3]; -3.48% in [4]; -3.31% in test [5]; 8.37% in [6]. In addition, the Percent Effect in test [7] was -1.56%; in test [8], 0.522%; in [9], 5.42%; in [10], 16.5%; in test [11] it was -6.06%.
Regarding `CSc1nccn1-c1cccc(C(=O)NCCCN2CCOCC2)c1`, the Percent Effect in test [1] is -3.34%; in test [2], 18.4%; in [3], 0.67%; in [4] it was -6.16%; in [5], 1.21%; in [6] it was -2.52%. Also, the Percent Effect was 16.5% in [7]; 5.76% in test [8]; 7.39% in test [9]; 18.5% in test [10]; -4.95% in test [11].
Regarding `CC(C(=O)N1CCC(Nc2cccnn2)CC1)n1ccnc1` (stereo unspecified), the Percent Effect is -2.11% in test [1]; 5.41% in test [2]; -6.39% in [3]; 14.9% in [4]; 4.43% in test [5]; -3.21% in [6]. Further, the Percent Effect in test [7] was 3.42%; in [8], 11.9%; in test [9] it was 3.45%; in [10] it was 6.17%; in test [11], -6.18%.
Regarding `CCOc1ccc(S(=O)(=O)NCc2cccnc2N(C)C)cc1`, the Percent Effect is -2.65% in test [1]; 27.9% in [2]; -9.37% in test [3]; -4.06% in test [4]; 7.08% in [5]; -5.7% in [6]. Further, the Percent Effect is 7.29% in [7]; 58.7% in test [8]; 7.39% in test [9]; 26.6% in test [10]; -5.96% in test [11].
Take `Cc1ccc(NC2CCN(C(=O)Cc3ccc(C#N)cc3)CC2)nn1`: the Percent Effect in test [1] was -4.53%; in test [2], 2.7%; in [3], -6.02%; in test [4], 18.2%; in test [5], 4.81%; in test [6], -4.41%. For the same compound, the Percent Effect in test [7] is 3.24%; in test [8] it was -19.9%; in test [9], 6.4%; in test [10], 18.5%; in [11] it was -10.7%.
Regarding `Cc1cnn(CC2CCCCN2CC(=O)NCc2ccccn2)c1` (stereo unspecified), the Percent Effect in test [1] was -2.64%; in [2] it was -2.63%; in test [3], 6.62%; in test [4], 0.337%; in test [5] it was 7.11%; in [6] it was -1.18%. Further, the Percent Effect in [7] was 17.4%; in test [8], -2.67%; in [9], 5.32%; in [10], 5.2%; in [11], -0.694%.
As to `CCC(=O)Nc1nnc(CCCOc2ccccc2)s1`, the Percent Effect was -6.68% in [1]; -1.33% in [2]; 6.74% in [3]; 2.25% in [4]; 1.77% in test [5]; -9.68% in test [6]. Besides, the Percent Effect in test [7] was 10.3%; in test [8] it was -7.47%; in test [9] it was 7.41%; in test [10], 5.13%; in test [11] it was -0.786%.
